The results in this text go back to PubChem BioAssay AID588742 (Southern Research Specialized Biocontainment Screening …, 2011).

The campaign covered roughly 1,800 compounds. About 410 (23%) were called active. The rule behind the calls is not given here. These entries were drawn from the full list. Measured potencies and affinities stand elsewhere.

This assay in a line: Vero cell cytotoxicity, cytotoxicity control for flavivirus capping enzyme inhibitors (AID 588742). The settings on record: Vero cells viability, cytotoxicity counter-screen; series mostly up to 40 µM. On the technique in general: A counterscreen serves to expose hits that act by an unwanted route or on another target.
Consider `COc1ccc(-c2csc(/C(C#N)=C(\O)CSc3nccn3C)n2)cc1OC`, for which the compound was classed as inactive.

For the compound `CCOc1ccc(C(c2c(O)nc(SC)n(C)c2=O)c2c(O)nc(SC)n(C)c2=O)cc1`, the compound was called inactive.

Turning to `COC(=O)C1=C(C(=O)OC)C(c2cc(Br)ccc2O)c2sc(=O)[nH]c2S1` (configuration not stated), the outcome was inactive.

For the compound `Cc1ccc(-c2c(C(=O)N/N=C/c3ccncc3)nnn2-c2nonc2N)cc1`, the compound was classed as inactive.

With `COc1ccc(Cc2c(O)nc(SC)n(C(C)=O)c2=O)cc1`, the compound was classed as inactive.

Regarding `O=C(O)CN1C(=O)/C(=C\c2cccc(OCc3ccccc3)c2)SC1=S`, the compound was called inactive.

For the compound `O=C(CC(c1ccccc1)c1ccccc1O)N1CCCC1` (configuration not stated), the result was inactive.

In the case of `O=C(O)c1ccc2c(c1Nc1ccccc1)C(=O)c1ccccc1C2=O`, the compound was classed as inactive.

As for `Cc1sc(C(C2C(=O)CC(C)(C)CC2=O)C2C(=O)CC(C)(C)CC2=O)cc1[N+](=O)[O-]`, the compound was called inactive.

Regarding `O=C(O)c1cccc(NS(=O)(=O)c2ccc(-c3ccc(S(=O)(=O)Nc4cccc(C(=O)O)c4)cc3)cc2)c1`, the compound was called inactive.

For `CCc1ccc(S(=O)(=O)ON2C(=O)c3ccccc3C2=O)cc1`, the call was inactive.

On to `O=C(c1ccccc1NS(=O)(=O)c1ccc([N+](=O)[O-])cc1[N+](=O)[O-])N1O[C@@H]2C=C[C@H]1C2`, for which the result was inactive.

In the case of `CCOc1ccc2c(c1)n([O-])c1c([n+]2=O)CCCC1`, the outcome was inactive.

In the case of `COc1cc(C(=O)NC(C(=O)Nc2cccc(C(C)=O)c2)C(C)C)cc(OC)c1OC` (configuration not stated), the compound was classed as inactive.

In the case of `Cc1nn(CCc2nc(-c3ccco3)cs2)c2[nH]c(=O)cc(C(F)(F)F)c12`, the result was inactive.

`C/C(=N\Nc1cccc(C(=O)O)c1)c1ccc(Cl)s1`: the outcome was inactive.

Consider `COC1=C(Br)C(=O)c2ncccc2C1=O`, for which the compound was classed as inactive.

For the compound `CC(C)c1ccc(NC(=O)COC(=O)CSc2nnc(N)s2)cc1`, the result was inactive.

`CC(/C=C1\SC(=S)N(c2ccc(C(=O)O)cc2)C1=O)=C\c1ccccc1`: the call was inactive.

With `CN(C)c1cc(N/N=C\c2ccccc2)nc(N(C)C)n1`, the compound was called inactive.

Take `COc1ccc(OC)c2c(C)cc(N3CCCCCC3)nc12`: the result was inactive.

With `O=C(O)CN1C(=O)/C(=C\c2cc(Br)ccc2OCc2ccccc2F)SC1=S`, the outcome was inactive.

On to `COc1cccc(CNC(=O)c2cccnc2Sc2ccc(C)cc2C)c1`, for which the call was inactive.

Regarding `O=C(CCN1C(=O)S/C(=C\c2ccccc2)C1=O)Nc1ccc(S(=O)(=O)Nc2nccs2)cc1`, the call was inactive.

With `CCS(=O)(=O)c1nc(S(=O)(=O)c2ccc(Cl)cc2)c(NCCCN2CCCC2=O)s1`, the call was inactive.

Take `[O-][n+]1c2ccccc2[n+]([O-])c2cc(O)ccc21`: the outcome was inactive.

For the compound `CC(C)c1cccc(-c2ccc3c(c2)S(=O)(=O)c2cccc(C(=O)O)c2C3=O)c1`, the compound was classed as inactive.

Take `COc1cc(/C=N/NC(=S)N/N=C/c2cc(OC)c(OC)c(OC)c2)cc(OC)c1OC`: the result was inactive.

With `CN(C)c1ccc(N=Nc2ccc(S(=O)(=O)O)cc2)c2ccccc12`, the result was inactive.

Take `CC(=O)NC(CC(=O)OCC(=O)Nc1cc(S(=O)(=O)N2CCCCC2)ccc1C)c1ccccc1` (configuration not stated): the result was inactive.

With `C#CCOc1ccc(/C=C2/C(=O)ON=C2C)cc1Br`, the compound was classed as inactive.

Consider `Cc1cc(C)c(S(=O)(=O)ON2C(=O)c3ccccc3C2=O)cc1C`, for which the compound was called inactive.

As to `Cc1ccc(C)c(S(=O)(=O)/N=C2\C=C(NS(=O)(=O)c3ccccc3)C(=O)c3ccccc32)c1`, the compound was classed as inactive.

In the case of `O=C(OCCCN=C1NS(=O)(=O)c2ccccc21)c1ccc(F)cc1`, the call was inactive.

Take `COc1cc(C2C(C#N)=C(N)OC3=C2C(=O)CC(C)(C)C3)cc([N+](=O)[O-])c1O` (configuration not stated): the outcome was inactive.

For the compound `O=C(NN=Cc1cc(Br)c(O)c(Br)c1)c1ccccc1NS(=O)(=O)c1cccs1`, the result was inactive.

As to `CN(C)c1ccc(NC(=O)c2ccc(Cn3cc([N+](=O)[O-])cn3)cc2)cc1`, the outcome was inactive.

For `C/C(CCc1oc2c(Br)cc(Br)cc2c1-c1ccc(C)o1)=N\O`, the outcome was inactive.

In the case of `CCCC(=O)OCCNc1cc(SCc2ccco2)c2nonc2c1[N+](=O)[O-]`, the result was inactive.

Take `CC(=O)OCCNc1cc(SCc2ccco2)c2nonc2c1[N+](=O)[O-]`: the compound was classed as inactive.

`CC(=O)OCCCNc1cc(SCc2ccco2)c2nonc2c1[N+](=O)[O-]`: the outcome was inactive.

`CN(c1ccccc1)c1ccc(/C=C(/CCC(=O)O)c2nc3ccccc3s2)cc1[N+](=O)[O-]`: the compound was called inactive.

Regarding `COc1cc(/C=C2\C(=O)N(c3ccc(NC(C)=O)cc3)N=C2c2ccccc2)ccc1O`, the result was inactive.

In the case of `CCOc1ccc(N2C(=O)C(Cl)=C(Nc3ccccc3O)C2=O)cc1`, the outcome was inactive.

Regarding `C=CCOc1c(Br)cc(/C=C2/C(=O)ON=C2C)cc1OC`, the compound was classed as inactive.

`Cc1cc(C2C(=O)CC(=O)CC2c2ccccc2)on1` (configuration not stated): the result was inactive.

Take `COc1cc(/C=C2/C(=N)N3C(c4ccccc4)=CSC3=NC2=O)ccc1OCC(=O)O`: the outcome was inactive.

`CCc1ccc(N=C2NC(=O)/C(=C/c3cc(Br)c(OCC(=O)O)c(OC)c3)S2)cc1`: the compound was classed as inactive.

Regarding `O=C1/C(=C/c2cccs2)SC(=S)N1NS(=O)(=O)c1ccccc1`, the call was inactive.

Take `CCCOC(=O)c1c(-c2ccc(C)cc2C)csc1NC(=O)C1C2CCC(O2)C1C(=O)O` (configuration not stated): the compound was classed as inactive.

Turning to `COc1cccc(-c2[nH]nc3c2C(c2ccoc2)C(C#N)=C(N)O3)c1` (configuration not stated), the outcome was inactive.

As to `O=S(=O)(O)c1cc2onnc2c2ccccc12`, the compound was called inactive.

Turning to `CC1CC(=O)C(C(C2=C(O)CC(C)CC2=O)c2ccccc2)=C(O)C1` (configuration not stated), the outcome was inactive.

Take `Cc1[nH][nH]c(=O)c1C(c1ccc(-c2ccc(Cl)c(C(=O)O)c2)o1)c1c(C)[nH][nH]c1=O`: the result was inactive.

As to `Cc1[nH][nH]c(=O)c1C(c1ccc(-c2cccc(Cl)c2)o1)c1c(C)[nH][nH]c1=O`, the outcome was inactive.

For `Cc1[nH]n(-c2ncc(-c3ccccc3)s2)c(=O)c1C(c1ccc(Br)cc1)C(C#N)C#N` (configuration not stated), the compound was classed as inactive.

Turning to `O=C(O)c1cc([N+](=O)[O-])c(Nc2cccc3ccccc23)c([N+](=O)[O-])c1`, the result was inactive.

For `O=C1Nc2ccc(F)cc2C12Nc1ccccc1-c1nnc(SCc3ccccc3Cl)nc1O2` (configuration not stated), the compound was classed as inactive.

For `CCc1ccc([C@@H]2CC=C(C(=O)O)[C@H](c3ccc(Cl)cc3)N2S(=O)(=O)c2ccc(C)cc2)cc1`, the compound was called inactive.

`O=C(O)[C@H](Cc1ccccc1)N1C(=O)c2c(Cl)c(Cl)c(Cl)c(Cl)c2C1=O`: the call was inactive.

Regarding `Cc1cc(C)c2nc(N3C(=O)C(O)=C(C(=O)c4ccco4)C3c3cccc(O)c3)sc2c1` (configuration not stated), the outcome was inactive.

`COc1ccc(CNC(=O)CCCC2=NS(=O)(=O)c3ccccc3N2)cc1`: the compound was classed as inactive.

In the case of `Cc1[nH]n(-c2ccccc2)c(=O)c1C(c1ccccc1[N+](=O)[O-])C(C#N)C#N` (configuration not stated), the result was inactive.

On to `O=C1CCC/C1=C/Nc1ccc2c(c1)OCO2`, for which the call was inactive.

In the case of `N#Cc1c2c(c(-c3ccco3)[nH]c1=O)CCCC2`, the compound was classed as inactive.

For the compound `Cn1c(=O)c([N+](=O)[O-])c(Oc2ccccc2)c2ccccc21`, the compound was classed as inactive.

With `O=Nc1c(O)ccc2cc(S(=O)(=O)O)ccc12`, the compound was classed as inactive.

In the case of `COC(=O)c1cc(C(=O)OC)cc(N2C(=O)CC(NNC(=O)c3ccccc3Cl)C2=O)c1` (configuration not stated), the result was inactive.

Regarding `O=C(O)/C=C/C(=O)Nc1ccc(C2(c3ccc(NC(=O)/C=C/C(=O)O)cc3)c3ccccc3-c3ccccc32)cc1`, the call was inactive.

Consider `CCCn1nc(NS(=O)(=O)c2cccc3nonc23)c2cc3cccc(C)c3nc21`, for which the outcome was inactive.

In the case of `Cc1ccc(/C=C2\SC(=S)N(NS(=O)(=O)c3ccc(C)cc3)C2=O)cc1`, the compound was called inactive.

For `Cc1ccc(-c2nnc(Nc3ccc(CC(N)=O)cc3)c3ccccc23)cc1S(N)(=O)=O`, the call was inactive.

Turning to `Cc1nc(Nc2ccc(C(=O)O)cc2)nc(Nc2ccc(C(=O)O)cc2)c1[N+](=O)[O-]`, the result was inactive.

`CC1=CC(=O)C(Sc2ccc(C)cc2)=CC1=O`: the compound was called inactive.

With `O=C(CCN1C(=O)/C(=C/c2ccc3c(c2)OCO3)SC1=S)Nc1cccc(C(=O)O)c1`, the result was inactive.

On to `COc1ccc2nc(N3CCC(O)CC3)c(C#N)cc2c1`, for which the result was inactive.

As for `CCOC(=O)c1c(=O)n(O)c2ccc(C)cc2[n+]1[O-]`, the call was inactive.

`Cc1ccc(-c2ccc(/C=C3\C(=O)ON=C3c3ccccc3)o2)c([N+](=O)[O-])c1`: the outcome was inactive.

For the compound `COc1ccc(/C=C2\C(=O)ON=C2c2ccccc2)cc1OC`, the compound was called inactive.

With `COc1cccc(/C=C2/C(=O)NN(c3ccc(C)c(C)c3)C2=O)c1`, the call was inactive.

As for `CCOc1cc(/C=N/N=C2/NC(=O)C(CC(=O)O)S2)ccc1OCc1ccc(Cl)cc1` (configuration not stated), the result was inactive.

With `Cn1cc([N+](=O)[O-])c(C(=O)N(Cc2ccccc2)Cc2ccccc2)n1`, the compound was classed as inactive.

Turning to `CNc1ccc(Br)cc(C(=O)/C=C/c2cccc(OC)c2OC)c1=O`, the compound was classed as inactive.

For `COc1ccc(Br)cc1/C=C/C(=O)NC(=S)Nc1ccc(Cl)c(C(=O)O)c1`, the call was inactive.

For the compound `CC1(C)CC(=O)C(C(C2=C(O)CC(C)(C)CC2=O)c2ccc(O)c([N+](=O)[O-])c2)=C(O)C1`, the call was inactive.

As for `O=C(O)/C(=C\c1c(C(=O)O)[nH]c2cc(Cl)cc(Cl)c12)c1ccccc1`, the outcome was inactive.

With `Oc1c(Br)cc(/C=N/n2c(-c3ccccc3)n[nH]c2=S)cc1Br`, the outcome was inactive.

Consider `CCOCCCNC(=O)CC1Oc2ccc(C)cc2NC1=O` (configuration not stated), for which the outcome was inactive.

With `Cc1ccc(CC(CC(=O)Nc2cccc(C(F)(F)F)c2)C(=O)O)cc1` (configuration not stated), the compound was called inactive.

Take `O=C1CCCC/C1=C/Nc1ccc2c(c1)OCO2`: the compound was called inactive.

For the compound `CC(=O)Oc1ccc(/C=C2/C(=O)N(c3ccccc3)N=C2C)cc1`, the compound was called inactive.

Regarding `COC(=O)CC1=NN(c2ccccc2)C(=O)/C1=C\c1ccc(OC)cc1`, the compound was called inactive.

As to `Cc1ccc(C2C(C#N)=C(N)Oc3nc(-c4ccccc4)[nH]c32)o1` (configuration not stated), the compound was classed as inactive.

Consider `O=C1C(Cl)=C(NCCc2ccccc2)C(=O)c2ccccc21`, for which the outcome was inactive.

As to `COc1cccc(/C=C2\SC(=S)N(C(C(=O)O)c3ccccc3)C2=O)c1OC` (configuration not stated), the result was inactive.

For the compound `COc1cc2c3c(c1)-c1c(sn(-c4cc(OC)ccc4OC)c1=S)C(C)(C)N3C(=O)C2=O`, the call was inactive.

As to `C#CCOc1c(Br)cc(/C=C2/C(=O)ON=C2C)cc1OCC`, the call was inactive.
